According to PubChem BioAssay (NCI):
The panel holds about 83,000 compounds, 20% with a hit somewhere; the sample as a whole holds those more often.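 Step 1: grow cells in 96-well plates. Step 2: add test compound at a single concentration. Step 3: incubate 48 h. Step 4: record percent growth.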 Unmarked numbers belong to inactive results. Active and inactive are the calls of the source. Rule for the calls: active = growth percent below 10; inactive = the rest.

What was measured:
Experiment in all cases: NCI-60 one-dose screen, 48 h (100 = growth as untreated, 0 = no growth, -100 = all killed)
BT-549 breast = details: 10 µM unless noted
MDA-MB-435 melanoma = details: 10 µM unless noted
SW-620 colon = details: 10 µM unless noted
MCF7 breast = test system: MCF7 breast
HCT-116 colon = details: 10 µM unless noted
HCC-2998 colon = details: 10 µM unless noted
KM12 colon = details: 10 µM unless noted

SMILES | growth (BT-549 breast) | growth (MDA-MB-435 melanoma) | growth (SW-620 colon) | growth (MCF7 breast; 10 µM) | growth (HCT-116 colon) | growth (HCC-2998 colon) | growth (KM12 colon) | growth (MCF7 breast; 20 µM)
CCCCCCCCCCCCCCCCOP(=O)([O-])OCC[N+](C)(C)C | 45% | 68.3% | 50.9% | 68.5% | 24.6% | 17.7% | -90.4% (active) | 
C/C=C1\SC(=S)NC1=O | 95.7% | 101% | 112% | 86.9% | 96.9% | 85% | 106% | 
NC(=S)N/N=C/c1ccc(Cl)s1 | 112% | 104% | 105% | 104% | 93.4% | 111% | 101% | 
CC(=O)C(=Cc1ccc(C=C(C(C)=O)C(C)=O)cc1)C(C)=O | 12.6% | 7.62% (active) | -11.2% (active) | 1.33% (active) | -56.3% (active) | 45.2% | -43.7% (active) | 
N[C@H](C(=O)O)[C@@H]1CC(Cl)=NO1 | 27.3% [20 µM] | 29.6% [20 µM] | 10.2% [20 µM] |  | 14.1% [20 µM] | 34.7% [20 µM] | 18.2% [20 µM] | 12.3%
Cc1ccnc(NC(c2ccccc2)c2ccc3cccnc3c2O)c1 (configuration not stated) | 57.1% | 30.5% | 48.9% | 22.4% | 31.8% | 27.3% | 32.8% | 
CNc1ccc2c(c1)c1ccccc1n2C | 106% | 115% | 111% | 97.5% | 107% | 99.4% | 104% | 
CN(C)c1ccc(C(=C2C=CC(=[N+](C)C)C=C2)c2ccc(N(C)C)cc2)cc1 (tested in a mixture with another compound) |  | -57.7% (active) | -72.3% (active) | -92.3% (active) | -76% (active) | -80.3% (active) | -95.3% (active) | 
CN(C)c1ccc(/C=N/N=C(\C#N)[S][Sn]([Cl])([c]2ccccc2)[c]2ccccc2)cc1 | 57.5% | 15.6% | -52.2% (active) | -81.9% (active) | -59.4% (active) | 63.5% | 63.3% | 
